Consider 110 molecules from PubChem BioAssay AID623911 (Vanderbilt High Throughput Screening Facility, 2012).

Structures are written as SMILES. The whole screen tested about 2,100 compounds, of which about 770 (37%) were called active.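 How the source made its calls: active means by-eye trace score of 1 for enhancers or -1 for inhibitors, so actives lie on both sides (some results past the limit were not filed as active); inactive means score 0, or 3 fluorescent, or 4 baseline rise.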 Some of the results follow.

Chain of G protein-activated inward rectifier potassium channel 2 (Homo sapiens) + G protein-activated inward rectifier potassium channel 1 (Homo sapiens) (P48051 whole entry, looked up): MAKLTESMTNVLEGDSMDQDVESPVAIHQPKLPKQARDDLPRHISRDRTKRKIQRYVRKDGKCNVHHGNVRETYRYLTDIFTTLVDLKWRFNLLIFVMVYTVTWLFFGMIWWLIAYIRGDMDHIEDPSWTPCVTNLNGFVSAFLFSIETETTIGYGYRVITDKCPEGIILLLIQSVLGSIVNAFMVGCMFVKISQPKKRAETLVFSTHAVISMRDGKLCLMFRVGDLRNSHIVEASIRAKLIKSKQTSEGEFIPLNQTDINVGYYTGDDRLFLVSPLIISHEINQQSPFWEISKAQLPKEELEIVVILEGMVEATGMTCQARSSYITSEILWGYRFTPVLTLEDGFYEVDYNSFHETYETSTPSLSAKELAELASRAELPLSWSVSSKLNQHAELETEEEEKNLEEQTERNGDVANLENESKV
Chain of G protein-activated inward rectifier potassium channel 2 (Homo sapiens) + G protein-activated inward rectifier potassium channel 1 (Homo sapiens) (P48549 whole entry, looked up): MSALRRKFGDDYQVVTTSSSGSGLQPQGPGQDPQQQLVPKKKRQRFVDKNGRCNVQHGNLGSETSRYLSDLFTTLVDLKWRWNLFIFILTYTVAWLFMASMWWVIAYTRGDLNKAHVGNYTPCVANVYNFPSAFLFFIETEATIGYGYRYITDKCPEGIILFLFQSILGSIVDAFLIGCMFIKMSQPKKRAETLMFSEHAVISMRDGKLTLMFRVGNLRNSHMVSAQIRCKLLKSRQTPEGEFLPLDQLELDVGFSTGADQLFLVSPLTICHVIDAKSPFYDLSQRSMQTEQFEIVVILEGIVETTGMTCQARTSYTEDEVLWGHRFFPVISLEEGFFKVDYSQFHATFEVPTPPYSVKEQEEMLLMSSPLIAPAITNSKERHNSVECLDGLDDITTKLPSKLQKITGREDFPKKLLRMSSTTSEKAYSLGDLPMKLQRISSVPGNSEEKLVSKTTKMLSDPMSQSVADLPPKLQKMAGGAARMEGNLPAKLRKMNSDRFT

This test concerns the target G protein-activated inward rectifier potassium channel 2 (Homo sapiens) + G protein-activated inward rectifier potassium channel 1 (Homo sapiens) (UniProt P48051+P48549). The test is described as follows: GIRK1/2 thallium flux modulators, retest, confirmation, cell-based, HEK293 rmGlu8/hGIRK1/2, FluoZin-2 (AID 623911). To be noted: HEK293 rmGlu8/hGIRK1/2, thallium flux FluoZin-2; actives lie on both sides; glutamate co-added at its EC20 level.
Take `COc1ccc2cc(C(=O)NCC(=O)O)sc(=O)c2c1OC`: the manual score is 0 (inactive). In the case of `CCOc1ccccc1Cn1c(=O)oc2ccc(C)cc21`, the manual score is -1 (active). As for `CC1(C)Cc2ccccc2-c2nnc(SCC(=O)N3CCN(c4ccccc4)CC3)n21`, the manual score was 0 (inactive).

On to `O=C(NC1CC1)c1ccc(CSCc2cccc(F)c2)o1`, for which the manual score was 0 (inactive). With `CCOC(=O)c1c(NC(=O)CSc2nnc(Cc3csc(N)n3)n2C)sc(C)c1C`, the manual score was -1 (active). As for `CC(C)CNC(=S)NC(=O)c1ccc([N+](=O)[O-])cc1`, the manual score is 1 (active). For the molecule `CCOC(=O)C(Cc1ccccc1)NC(=O)Cn1nnc(-c2ccccc2)n1` (stereo not given), the manual score is 1 (active). In the case of `COc1ccc(NC(=S)SC)cc1OC` it was 0 (inactive); in that of `CCCn1c(O)c(N=NC(=O)c2ccco2)c2ccccc21`, 1 (active); in that of `CCNc1ccc2noc3c2c1C(=O)c1ccccc1-3`, 0 (inactive). For `Cc1ccc(-n2nc(-c3cccs3)cc2C(=O)NCC2CCCO2)c(C)c1` (stereo not given) the value was -1 (active); for `Cc1sc2ncnc(SCc3ccco3)c2c1C`, 0 (inactive). For `CCCC1COC(Cn2cncn2)(c2ccc(C)cc2)O1` (stereo not given) the value was 0 (inactive); for `CCOC(=O)C1=C(C)Nc2nnnn2C1c1ccccc1Cl` (stereo not given), -1 (active). Consider `O=C(Nc1ccncc1)c1ccc2c(c1)C(=O)N(C1CCCCC1)C2=O`, for which the manual score was 0 (inactive).

Take `COc1ccc(C)cc1NC(=O)Nc1ccccc1`: the manual score was 1 (active). For `CC1(C)CC(=O)C2=C(C1)OC(/N=C/N1CCOCC1)=C(C#N)C2c1ccccc1` (stereo not given) the value was -1 (active). Consider `S=C(Nc1ccc(Cl)cc1)c1nc2ccccc2[nH]1`, for which the manual score was 1 (active).

For the molecule `COc1ccc(-n2cc(-c3ccccc3)[nH]c2=S)cc1`, the manual score is 0 (inactive). In the case of `CN(C)S(=O)(=O)c1cccc(NC(=S)Nc2ccc(Cl)cc2Cl)c1` it was 1 (active).

On to `CC(C)n1cc(NC(=O)c2cc(-c3ccccc3)on2)cn1`, for which the manual score was 1 (active). In the case of `N#CC(C#N)=C1C=C2C=C(N3CCCCCC3)CCC2CC1` (stereo not given) it was 3 (inactive); in that of `CC(=O)/C(=N\Nc1ccc(Cl)cc1Cl)Sc1cccc2cccnc12`, 0 (inactive). In the case of `Cc1ccc(Cn2c(SCC(=O)N3CC(=O)Nc4ccccc43)nc3ccccc3c2=O)cc1` it was 0 (inactive); in that of `CC1CCCCC1n1c(=S)[nH]c2ccccc2c1=O` (stereo not given), 1 (active); in that of `CC1(C)CC2CC(C)(CN2C(=S)NC(=O)c2ccccc2Cl)C1` (stereo not given), 1 (active). For `CN(c1ccccc1)S(=O)(=O)c1ccc(NC(=S)NC(=O)c2ccccc2)cc1` the value was 0 (inactive); for `CCOC(=O)N1CCN(c2c(F)cc3[nH]c(=S)[nH]c3c2Br)CC1`, -1 (active). In the case of `COC(=O)C(C)Sc1nc2c(c(=O)n(C)c(=O)n2C)n1Cc1cccc(C)c1` (stereo not given), the manual score was 0 (inactive). In the case of `Cc1ccc(NC2=NC(=S)N(CC#N)C23CCCCC3)cc1` it was 0 (inactive); in that of `Cc1oc(-c2cccc(Cl)c2)nc1CN1CCC(C(=O)NCc2ccco2)CC1`, -1 (active).

`COC(=O)c1ccc(-n2c(C)cc(C(=O)CSc3ccc(NC(C)=O)cc3)c2C)cc1`: the manual score was 1 (active). Regarding `O=C(NC(=S)N1CCN(Cc2ccc3c(c2)OCO3)CC1)c1ccc(Cl)cc1`, the manual score was 1 (active).

In the case of `O=C(CNC1CCCCCC1)Nc1ccc(N2CCCC2)cc1`, the manual score is 0 (inactive). In the case of `CC(C)CNC(=S)NC(=O)c1ccc(F)cc1` it was 1 (active). Turning to `CC1CN(S(=O)(=O)c2ccc(C(=O)Nc3nnc(-c4ccc5c(c4)CCCC5)o3)cc2)CC(C)O1` (stereo not given), the manual score was 0 (inactive). For the molecule `O=C(CC(=O)c1cc(Cl)ccc1O)c1ccccc1`, the manual score was 0 (inactive). For `CCOC(=O)C1=C(C)OC(N)=C(C#N)C1c1cncc(-c2ccc(F)cc2)c1` (stereo not given) the value was -0.5 (inactive); for `COc1ccc(/C=C/C(=O)N2CCN(S(=O)(=O)/C=C/c3ccccc3)CC2)cc1OC`, 0 (inactive); for `CCCCNc1c2c3c(cccc3n(C)c1=O)C(=O)c1ccccc1-2`, 3 (inactive).

Consider `CN(CCNC(=O)c1cc2c(=O)n(C)c3ccccc3c2n1C)Cc1ccccc1`, for which the manual score was -1 (active). For `CCn1c(=O)c(C(=O)NCCCO)c(O)c2ccccc21` the value was 0 (inactive); for `NC1=NC2(CCCCC2)n2c(nc3ccccc32)N1`, 0 (inactive); for `Cc1cccc(NC(=S)N/C(=N/S(=O)(=O)c2ccccc2)c2ccccc2)c1`, 1 (active). Turning to `CC1CCC/C(=N\NC(=O)COc2ccc(Cl)cc2Cl)C1` (stereo not given), the manual score is 1 (active). In the case of `CNC(=S)N/N=C(\C)c1ccc(Cl)s1` it was 1 (active); in that of `COc1cc(C(=S)N2CCCC2)cc(OC)c1OS(=O)(=O)c1ccc(NC(C)=O)cc1`, 0 (inactive).

As to `O=c1c2c(nc3c(-c4cccc(Br)c4)c[nH]n13)CCCC2`, the manual score was 0 (inactive).

For the molecule `CC12CN(Cc3ccccc3)CC(C)(CN(Cc3ccccc3)C1)C2=NO`, the manual score is -1 (active). For `COc1ccc(C2c3ccc4ccccc4c3Oc3ncn(CCN4CCOCC4)c(=N)c32)cc1` (stereo not given), the manual score was -1 (active). For `CCC/C(=N/NC(=O)c1csc(C)c1C)c1ccc(Cl)s1` the value was 0 (inactive); for `CCOC(=O)C1CCCN(C(=O)c2cc(-c3ccccc3)on2)C1` (stereo not given), 0 (inactive); for `COc1ccc(-c2nnc(Nc3nc4c(OC)cccc4s3)o2)cc1`, 1 (active). In the case of `CC(C)CC(=O)Nc1ccccc1-c1nnn(CC(=O)N2CCc3ccccc3C2)n1` it was 0 (inactive); in that of `O=C(CSc1nc2ccc(Cl)cc2[nH]1)Nc1ccc2c(c1)CCC2`, 0 (inactive).

As to `Cn1nc(C(F)(F)F)c2cc(NC(=O)OCc3ccc(F)cc3)sc21`, the manual score was 0 (inactive). Take `C=C(C)C1CC=C(C)/C(=N/NC(=O)COc2cccc(C)c2)C1` (stereo not given): the manual score is 1 (active). As to `CCCCCCN1C2=NCCN2c2ccccc21`, the manual score was -1 (active).

As for `CCOC(=O)c1ccc(NC(=O)Nc2ccc(OC)c(OC)c2)cc1`, the manual score is 0.5 (inactive). On to `COc1cc(NC(=O)CCn2c(=O)[nH]c3ccsc3c2=O)cc(OC)c1`, for which the manual score is 0 (inactive). For `Cc1sc2nc(C(C)C)nc(SCC(=O)NCc3ccco3)c2c1C` the value was 1 (active); for `Cc1ccc2oc(=O)c3cnn(CC(=O)N4CCc5ccccc5C4)c3c2c1`, 0 (inactive); for `c1csc(CCNc2ncnc3sc4c(c23)CCC4)c1`, -1 (active). In the case of `Cc1ncoc1C(=O)Nc1ccc(Oc2ccccc2)cc1` it was 0.5 (inactive); in that of `Cc1cccc(OCc2nnc(SCC(=O)N3CCc4ccccc43)n2C)c1`, 0 (inactive); in that of `Cc1cnc(NC(=O)CSc2nc3ccccc3c(=O)[nH]2)s1`, 0 (inactive).

On to `CCOCc1c(C(=O)OCC(=O)Nc2ccc(C)c(S(=O)(=O)N(C)C)c2)oc2ccccc12`, for which the manual score was 1 (active). In the case of `CCNC(=O)NC(=O)COC(=O)CCCSc1nc2ccccc2[nH]1` it was 0 (inactive); in that of `C=CCCCCCCCCc1nc(=S)[nH][nH]1`, 1 (active); in that of `SC(COCc1ccccc1)CN1CCN(Cc2ccc3c(c2)OCO3)CC1` (stereo not given), -0.5 (inactive). In the case of `CSc1nc2ccccc2cc1/C=C(\C#N)c1cccc(C)c1` it was 0 (inactive); in that of `O=c1c2ccccc2c(C=NCc2ccccn2)c(O)n1-c1ccccc1`, 0 (inactive).

On to `CCOC(=O)C1=C(C)NC2=C(C(=O)CC(c3ccc(OC)c(OC)c3)C2)C1c1ccc(C)o1` (stereo not given), for which the manual score was 0 (inactive). In the case of `O=C(Nc1nnc(SCc2ccc(F)cc2)s1)C1CC(=O)N(c2ccc3c(c2)OCCO3)C1` (stereo not given) it was 0 (inactive); in that of `O=C1c2ccccc2NC(c2ccc(-c3cccc(Cl)c3)o2)N1O` (stereo not given), 0.5 (inactive). For `Cc1cc(-c2n[nH]c(=S)n2/N=C/c2ccc(Br)s2)n[nH]1` the value was 0 (inactive).

As for `CCC(=O)N1CCN(c2ccccc2NC(=O)COc2cccc(C)c2)CC1`, the manual score was -1 (active). In the case of `CCCCCc1nnc(NC(=O)Cc2cccs2)s1` it was 0 (inactive); in that of `Cc1cnc(NC(=O)COc2ccccc2Cl)s1`, 0 (inactive); in that of `O=C(NC(=S)NCCC1=CCCCC1)c1cncc(Br)c1`, 0 (inactive).

With `COc1cccc(NC(=O)Cn2nnc(C(=O)Nc3ccccc3)c2N)c1`, the manual score was 1 (active). As for `C/C(=N\NC(=O)COc1ccc(C)cc1C(C)C)c1ccc(-n2ccnc2)cc1`, the manual score was -1 (active). In the case of `COc1cccc(C(=O)NC(=S)Nc2ccc([N+](=O)[O-])cc2C)c1` it was 0 (inactive); in that of `Fc1cccc2sc(Nc3nc4cc5c(cc4s3)OCO5)nc12`, 0 (inactive); in that of `CCOc1ccccc1NC(=O)CSc1nnc(-c2ccccn2)n1Cc1ccco1`, 0 (inactive). In the case of `CC1CCN(c2c([N+](=O)[O-])c(=O)oc3ccccc23)CC1` it was 0 (inactive); in that of `CCC1=NN(C(=O)c2cccc(Br)c2)C(O)(c2ccc(Br)cc2)C1` (stereo not given), 0 (inactive); in that of `Oc1ccc2ccccc2c1N=Nc1ccccn1`, 0 (inactive). In the case of `C/C(=N\NC(N)=S)c1ccc(Cl)s1` it was 0 (inactive); in that of `N#Cc1c(N2CCN(C(=O)c3ccccc3)CC2)nc(-c2ccccc2)c2c1CCCC2`, 0 (inactive). For `CCC(C)NC(=O)CSc1nc2ccccc2c(=O)n1Cc1ccc(OC)cc1` (stereo not given), the manual score is 0 (inactive).

In the case of `O=c1c2c(nc3c(-c4ccc(Cl)cc4)c[nH]n13)CCCC2`, the manual score is 0 (inactive). In the case of `COc1ccc(-c2nc(C#N)c(NCCCN(C)C)o2)cc1OC` it was 0 (inactive); in that of `O=C(Nc1ccc(OCC(=O)N2CCC(Cc3ccccc3)CC2)cc1)c1ccco1`, 0 (inactive). Regarding `O=C(NC(=S)Nc1cccc(Cl)c1N1CCCC1)c1ccc(-c2cccc([N+](=O)[O-])c2)o1`, the manual score is 0 (inactive). For the molecule `Cc1ccc(C)c(NC(=S)NNC(=O)c2csc(C(C)C)c2)c1`, the manual score was 1 (active). For `O=C(COC(=O)C1CC2C=CC1C2)Nc1ccc2c(c1)OC(F)(F)O2` (stereo not given), the manual score is 0 (inactive). As to `CC1=C(C(=O)OCC2CCCO2)C(c2ccc(C)o2)C2=C(CC(c3ccc(F)cc3)CC2=O)N1` (stereo not given), the manual score is -1 (active). As to `Cc1ccn2c(NC3CCCCC3)c(C(C)C)nc2c1`, the manual score was -1 (active). For `Cn1c(CNc2nc3ccccc3n2CCN2CCCCC2)nc2ccccc21` the value was -1 (active).

Take `O=C1OCCC1Sc1nc2cc(Cl)ccc2n1Cc1ccccc1` (stereo not given): the manual score was 0 (inactive).

Consider `CCOC(=O)c1cnn2c1[nH]c(=O)c1ccccc12`, for which the manual score is 1 (active). For `COc1ccc(OC)c(NC(=O)C2CC(=O)N(c3ccc(Br)cc3)C2)c1` (stereo not given) the value was 0 (inactive).

As to `O=C(Nc1ccc(-c2nc3ccccc3o2)cc1)c1cc(-n2cnnc2)ccc1Cl`, the manual score is 0 (inactive). For `S=c1nc(C2CC2)[nH]c2ccccc12`, the manual score was 1 (active). In the case of `CCC1(C)Cc2c(sc3[nH]c(=S)n(Cc4ccccc4)c(=O)c23)CO1` (stereo not given) it was 1 (active); in that of `Cc1cc(C)cc(OCC(=O)N2N=C(C(F)(F)F)CC2(O)C(C)(C)C)c1` (stereo not given), 0 (inactive). In the case of `Cc1ccc(NC(=O)CSc2nnc(CCNC(=O)OC(C)(C)C)o2)c(C)c1` it was 0 (inactive); in that of `O=C(N/N=C1/C(=O)c2cccc3cccc1c23)c1ccc(Cl)cc1`, 1 (active); in that of `O=C(NC(=S)Nc1nc2c(ccc3ccccc32)s1)c1cccs1`, 0.5 (inactive).
